# Measured values published in PubChem BioAssay (NCI).
# About 83,000 compounds went through this panel and 20% of them were active in at least one assay; those are over-represented in the sample as a whole.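 The test compound was applied at a single concentration to cells in 96-well plates for 48 hours, and percent growth was recorded.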 Activity calls are given as the source filed them. How the source made its calls: active means growth percent below 10; inactive means the rest.
# System: HT29 colon
# Test: NCI-60 one-dose screen, 48 h (100 = growth as untreated, 0 = no growth, -100 = all killed)
# Conditions: 10 µM
row,Compound,growth
1,Cc1ccc(C(=O)NCCCNc2nc(Nc3ccc(N4CCN(C)CC4)cc3)nc3ccsc23)cc1,8.64% (active)
2,O=C(c1ccc(-n2c(=O)[nH]c3ccccc3c2=O)cc1)N1CCOCC1,114% (inactive)
3,O=S(=O)(c1ccc(Cl)cc1)c1nc(-c2ccccc2)oc1S(=O)(=O)c1ccc(Cl)cc1,89.7% (inactive)
4,Cc1ccc(C(C)C)cc1NC(=O)c1ccccc1N(C)C,74.6% (inactive)
5,COc1ccc2[nH]c(O)c(N=NC(=O)COc3ccc(NC(=O)Nc4ccc(Cl)c(Cl)c4)cc3)c2c1,-88.4% (active)
6,COc1cccc(-c2nn(-c3ccccc3)cc2-c2ccnc(NCCCNC(=O)Nc3ccc(F)cc3)c2)c1,-7.83% (active)
7,CN1CCN(c2ccc(Nc3nc(NCCCNC(=O)c4ccc(F)cc4)c4sccc4n3)cc2)CC1,11.2% (inactive)
8,CC1(C)CC[C@]2(C(=O)Nc3ccccc3)CC[C@]3(C)C(=CC[C@@H]4[C@@]5(C)CC[C@H](N)C(C)(C)[C@@H]5CC[C@]43C)[C@H]2C1,21.8% (inactive)
9,C[C@H]1[C@H](C)CC[C@]2(COC(=O)CCC(=O)NCC#CCN3CCNCC3)CC[C@]3(C)C(=CC[C@@H]4[C@@]5(C)CCCNC(C)(C)[C@@H]5CC[C@]43C)[C@H]12,-21% (active)
10,O=C(Nc1ccncc1)c1ccc(-n2c(=O)[nH]c3ccccc3c2=O)cc1,105% (inactive)
11,Cc1ccc(C(C)C)cc1NC(=O)c1ccccc1O,103% (inactive)
12,CCCS(=O)(=O)c1oc(-c2ccc(F)cc2)nc1S(=O)(=O)c1ccc(F)cc1,-69.6% (active)
13,CN(C)c1cccc2c(S(=O)(=O)Nc3cccc(-c4csc(NC(=O)CCCCCN5CCN(c6cc7c(cc6F)C(=O)N(C6CCC(=O)NC6=O)C7=O)CC5)n4)c3)cccc12 (configuration not stated),92.3% (inactive)
14,CC(=C(c1ccc(OCCN2CCCCC2)cc1)c1ccc(OCCN2CCCCC2)cc1)c1ccccc1,-26.2% (active)
15,CC[C@@]1(O)C(=O)OCc2c1cc1n(c2=O)Cc2c-1nc1cc(F)c(C)c3c1c2[C@@H](N)CC3,-11.1% (active)
16,O=C(Cn1cc(CSc2nnc3oc4ccccc4n23)nn1)Nc1cccc(Cl)c1,82.3% (inactive)
17,C=C(C)[C@@H]1CC[C@]2(C(=O)OC)CC[C@]3(C)[C@H](CC[C@@H]4[C@@]5(C)CC[C@H](N)C(C)(C)[C@@H]5CC[C@]43C)[C@@H]12,-70.6% (active)
18,COc1ccc(-c2nc(S(=O)(=O)c3ccc(C)cc3)c(S(C)(=O)=O)o2)cc1,-74.8% (active)
19,CCN1CCN(c2ccc(NC(=O)Nc3ccc(-c4cc(C(=O)NC(C)C)c5ncccc5n4)cc3)cc2C(F)(F)F)CC1,-82.3% (active)

row,Compound,growth
1,C=C[C@H]1[C@H](O[C@@H]2OC(CO)[C@@H](O)[C@H](O)C2OC(=O)c2c(O)cc(O)cc2-c2cccc(O)c2)OC=C2C(=O)OCC[C@H]21 (some centres not stated),108% (inactive)
2,COc1ccc(C(C)=C(c2ccc(OCCCN(C)C)cc2)c2ccc(OCCCN(C)C)cc2)cc1,-94.3% (active)
3,CC1(C)CC[C@]23CC[C@]4(C)[C@H](CC[C@@H]5[C@@]6(C)CC[C@H](N)C(C)(C)[C@@H]6CC[C@]54C)[C@H]2[C@H]1OC3=O,-66.7% (active)
4,CCN1CCN(c2ccc(NC(=O)Nc3ccc(-c4cc(C(=O)NC)c5ncccc5n4)cc3)cc2C(F)(F)F)CC1,-100% (active)
5,COc1ccc2[nH]c(O)c(N=NC(=O)c3cc(-c4ccc(C)cc4)nc4ccccc34)c2c1,113% (inactive)
6,O=C(Cn1cc(CSc2nnc3oc4ccccc4n23)nn1)Nc1ccc(Br)cc1,103% (inactive)
7,CN1CCN(c2ccc(Nc3nc(N4CCN(S(=O)(=O)c5ccc(F)cc5)CC4)c4sccc4n3)cc2)CC1,-63.1% (active)
8,COc1ccccc1NCc1ccc(CO)n1-c1ccc(C)cc1,102% (inactive)
9,CC(=C(c1ccc(OCCCN(C)C)cc1)c1ccc(OCCCN(C)C)cc1)c1ccccc1,-78.4% (active)
10,CN1CCN(c2ccc(Nc3nc(NCCCNC(=O)c4ccccc4)c4sccc4n3)cc2)CC1,14.6% (inactive)
11,CCCCCc1ccc(S(=O)(=O)N(C(C)=O)c2cc(-c3csc(N(C)C(C)=O)n3)ccc2N2CCN(C)CC2)cc1,-52.5% (active)
12,C=C1CC[C@H](C(=C)C)[C@H]2C=C(C)C(=O)C3=C(C(=O)[C@@](C)(O)C3)[C@H]12,-37.6% (active)
13,CC(=O)Nc1nc(-c2ccc(N3CCN(C)CC3)c(NS(=O)(=O)c3cccc4c(N(C)C)cccc34)c2)cs1,21.7% (inactive)
14,CNC(=O)c1cccc(N2CCc3c2ccc(NC(=O)Nc2ccc(N4CCN(C)CC4)c(C(F)(F)F)c2)c3F)c1,-88.3% (active)
15,CN1CCN(c2ccc(Nc3nc(N4CCN(S(=O)(=O)c5ccc(Cl)cc5)CC4)c4sccc4n3)cc2)CC1,-51.3% (active)
16,CC1(C)CC[C@]2(C(=O)NCCCNCCCCNCCCN)CC[C@]3(C)C(=CC[C@@H]4[C@@]5(C)Cc6c([nH]c7ccccc67)C(C)(C)[C@@H]5CC[C@]43C)[C@H]2C1,92.4% (inactive)
17,C=CC(=O)Nc1nc(-c2cccc(NS(=O)(=O)c3cccc4c(N(C)C)cccc34)c2)cs1,-56.3% (active)
18,COC1CC(Cn2cc(COc3ccc4ccc(=O)oc4c3)nn2)C(OCc2ccccc2)C(OCc2ccccc2)C1OCc1ccccc1 (configuration not stated),108% (inactive)
